Test [1] in a line: Viability qHTS for spleen associated tyrosine kinase inhibitor (SYKi) naive MV4-11 cells (AID 1963823). Further: nearly all actives have a fitted effect of over 40% in size. An outline of the steps:
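Read-out: CellTiter-Glo luminescence. Exposure: 72 hr, 37 C, 5% CO2, 95% humidity. Cells: MV4-11 without SYK inhibitor history, 500/well, qHTS format.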
Background: qHTS replaces the single test concentration by a dilution series.

A short description of test [2]: Viability qHTS for spleen associated tyrosine kinase inhibitor (SYKi) drug resistant MV4-11 cells (AID 1963824). Further: nearly all actives have a fitted effect of over 35% in size. An outline of the steps: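 CellTiter-Glo luminescence, read 10 min after reagent addition, reports viability after a 72 hr compound exposure. Cells are an MV4-11 line made resistant to SYK inhibition, seeded at 500 per well onto compound-containing plates.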

Molecules are shown by their SMILES. Results filed as inconclusive are left out. A number with no mark means an inactive call. Active and inactive are the calls of the source. The call rests on the fitted dose curve; in most records, active means well fitted cell-killing curve with a large enough effect; inconclusive means small, poorly fitted or top-dose-only effect, or effect the other way; inactive means no such curve, though single readings can be large or run the other way.
Potency means the concentration at half of the fitted maximal effect.

`C=C1CCC(OC(C)=O)C2(C)CC3(O)OC(=O)C(C)=C3CC12` (configuration not stated): the Potency entry in test [1] and in test [2] was “inactive” in each case.

`C=C1C(=O)OC2/C=C(/C)C3=CC(=O)C(C)(CC(OC(=O)/C(C)=C/COC(C)=O)C12)O3` (configuration not stated): the Potency is 0.893 µM (active) in test [1] and 0.796 µM (active) in test [2].

For the molecule `O=C(CCCCc1ccc2ccccc2c1)C(F)(F)F`, the Potency result in test [1] and in test [2] was “inactive” throughout.

Take `CS(=O)(=O)c1ccc([C@@H](CC2CCCC2)C(=O)Nc2nccs2)cc1`: the Potency in test [1] was 8.33 µM (active); in test [2], 7.42 µM (active).

As for `C[C@@H]1O[C@@H](O[C@H]2[C@H](O[C@H]3[C@H](O[C@H]4CC[C@@]5(C)C(CC[C@]6(C)C5CC=C5[C@@H]7CC(C)(C)C[C@@H](O)[C@]7(C)CC[C@]56C)C4(C)C)O[C@H](C(=O)O)[C@@H](O)[C@@H]3O)O[C@H](C(=O)O)[C@H](O)[C@@H]2O)[C@H](O)[C@H](O)[C@H]1O` (some centres not stated), the viability (% of control) in test [1] is 101% [at 9.25 µM]. The viability, % of control in test [2] is 89.8% [at 9.25 µM].

On to `Cn1c(=O)c2c(ncn2CCO)n(C)c1=O`, for which the Potency entry in test [1] and in test [2] was “inactive” throughout.

Turning to `FC(F)(F)c1cc(C(F)(F)F)c2ccc3nc(-c4nnco4)cn3c2n1`, the Potency entry in test [1] and in test [2] was “inactive” in each case.

In the case of `Cc1cc(-c2nc(C(=O)Nc3cn(C4CCOCC4)nc3C(N)=O)co2)ccn1`, the Potency in test [1] was 0.0461 µM (active); in test [2] it was 0.146 µM (active).

For `CC1=C2C=C(CO)C(CO)CCC2(C)CCC1=O` (configuration not stated), the Potency entry in test [1] and in test [2] was “inactive” in each case.

`CS(=O)(=O)c1ccc([C@@H](C[C@H]2CCC(=O)C2)C(=O)Nc2cnccn2)cc1Cl`: the Potency in test [1] and in test [2] was 15.8 µM (active) throughout.

For the molecule `CC1=CC2/C=C(\C)CCC(O)C(=O)C(O)CC(=O)C23C(=O)NC(CC(C)C)C3C1C` (configuration not stated), the Potency was 10 µM (active) in test [1] and 11.2 µM (active) in test [2].

For `CC(=O)/C=C/[C@H]1[C@](C)(O)[C@@H](O)[C@H](OC(C)=O)C2C(C)(C)CCC[C@@]21C` (some centres not stated), the Potency result in test [1] and in test [2] was “inactive” in each case.

For the molecule `CCn1c(-c2nonc2N)nc2c(C#CC(C)(C)O)ncc(OCC3CCCNC3)c21` (configuration not stated), the figures for the Potency in test [1] and in test [2] were 13 µM (active) and 8.2 µM (active), respectively.

As to `CC(O)(CC(=O)O)CC(=O)O[C@@H]1[C@@H](O)[C@H](OCCc2ccccc2)O[C@H](CO)[C@H]1O` (some centres not stated), the Potency result in test [1] and in test [2] was “inactive” in each case.

As to `C[C@@H]1C[C@H](O)/C=C/[C@H](O)[C@@H](O)CC(=O)O1`, the Potency result in test [1] and in test [2] was “inactive” in each case.

`CCOc1ccc(-n2c([C@@H](C)N(Cc3cccnc3)C(=O)Cc3ccc(OC(F)(F)F)cc3)nc3ncccc3c2=O)cc1`: the Potency in test [1] is 18.4 µM (active); in test [2] it was 16.4 µM (active).
